Data published in PubChem BioAssay AID463173 (ICCB-Longwood Screening Facility, Harvard Medical School, 2010).
The whole screen tested about 52,000 compounds, of which about 1,700 (3.3%) were called active. This is one part of a sample in which actives are shown more often than they occur. Cut-off read from the data, not from the text of the source: active = survival mostly below about 52% (no sharp cut-off); inactive = mostly above about 56%.

system: Wild type; assay: growth inhibition of S. aureus wild type versus tarO mutant, primary screen, teichoic acid synthesis inhibitors, RN4220, OD600 (AID 463173); conditions: S. aureus RN4220 wild type/DeltatarO growth, OD600, 18 h, active compounds read low, screened at 18.75 µg/mL (by protocol)

Structure (SMILES)	survival
CCCN(C(=O)c1c(C)oc2ncnc(N3CCOCC3)c12)c1ccc(Cl)c(Cl)c1	74% (inactive)
CCOC(=O)c1ccccc1NC(=O)CSc1ncc(CO)n1Cc1ccc(C)cc1	90% (inactive)
Cc1ccc(N2CC(NC(=O)c3ccc(S(=O)(=O)N4CCOCC4)cc3)CC2=O)cc1 (stereo not drawn)	47% (inactive)
COc1ccc(NC(=O)c2cc3c(-c4ccccc4F)nn(C)c3s2)c(OC)c1	38% (inactive)
Cc1nc(-c2ccccc2)sc1-c1ccc(SCC(=O)Nc2ccccc2)nn1	41% (inactive)
CN(C)CC(O)C1CCOC(C)(C)C1 (stereo not drawn)	111% (inactive)
COc1ccc(NC(=O)Cn2c(=O)n(CCCCCC(=O)NCc3ccc4c(c3)OCO4)c(=O)c3sccc32)cc1Cl	89% (inactive)
COC(=O)CCc1sc(Nc2ccc(OC)cc2)nc1-c1ccc(OC)cc1	77% (inactive)
Cc1ccn2cc(CNC(=O)c3cccc(C(F)(F)F)c3)nc2c1	86% (inactive)
CCCCCOc1ccc(Cn2c(=O)oc3ccc(C)cc32)cc1OC	-6% (active)
COC(=O)c1ccc(Cl)cc1NC(=O)N(Cc1ccc(OC)cc1)C1CCN(C(C)=O)CC1	-6% (active)
Cc1ccc(NS(=O)(=O)c2ccc3c(c2)NC(=O)CCS3)c(Br)c1	-3% (active)
CC1CCc2c(sc(NC(=O)c3ccccc3)c2C(=O)Nc2ccccc2)C1 (stereo not drawn)	64% (inactive)
CCC(=O)N1CCc2cc(S(=O)(=O)NC(C(=O)NCCc3ccccc3)C(C)C)ccc21 (stereo not drawn)	83% (inactive)
Cc1cc(C)cc(NC(=O)CN2C(=O)CSc3ccc(S(=O)(=O)N4CCCC4)cc32)c1	88% (inactive)
O=C(CN1C(=O)c2ccccc2Sc2ncccc21)Nc1cccc(C(F)(F)F)c1	85% (inactive)
CCOc1ccc(NC(=O)c2sc3nc4c(c(-c5ccc(OC)cc5)c3c2N)C(=O)CC(C)(C)C4)cc1	69% (inactive)
CCOCCc1nn2c(=O)cc(COC(=O)C(CC)c3ccccc3)nc2s1 (stereo not drawn)	14% (active)
COc1ccc(-c2nc(S(=O)(=O)c3ccccc3)c(N3CCC(C)CC3)o2)cc1	89% (inactive)
O=C(NCC(c1cccs1)S(=O)(=O)c1cccs1)c1ccccc1 (stereo not drawn)	70% (inactive)
Cc1ccc(CNC(=O)CN2N=C(c3ccc(C)cc3)CCC2=O)cc1	80% (inactive)
CCc1ccccc1NC(=O)c1ccc(Cn2nc(N3CCN(c4ccccc4)CC3)ccc2=O)o1	70% (inactive)
O=C(Nc1ccc(NC(=O)c2cccs2)cc1)c1ccc(Cl)cc1	81% (inactive)
CC(C)(C)NC(=O)c1oc2ccccc2c1NC(=O)c1ccc(F)cc1	73% (inactive)
Cc1ccc(CNC(=O)CCc2c(C)nn(-c3ccc(N4CCOCC4)nn3)c2C)cc1	135% (inactive)

Structure (SMILES)	survival
CCCCOc1ccc(CNC(=O)c2ccc3c(c2)N(C)C(=O)C2CCCCN32)cc1 (stereo not drawn)	88% (inactive)
CCn1c(=O)cc(SCC(=O)NCc2cccc(Cl)c2)c2ccccc21	60% (inactive)
CCCN(C(=O)c1cc2c(s1)-c1ccccc1OC2)c1ccc(C(C)C)cc1	5% (active)
Cc1ccc(C)c(N2CCN(S(=O)(=O)c3ccc(F)c(C(=O)Nc4ccc(Cl)cc4Cl)c3)CC2)c1	80% (inactive)
CNC(=O)c1c(NC(=O)c2ccc(S(=O)(=O)N3CCCC(C)C3)cc2)sc2c1CCC2 (stereo not drawn)	101% (inactive)
Cc1ccc(CNC(=O)CN2C(=O)COc3ccc(S(=O)(=O)Nc4ccccc4)cc32)cc1	-6% (active)
Cc1cccn2c(=O)cc(COc3cccc(NC(=O)c4ccccc4F)c3)nc12	-6% (active)
CCOC(=O)N1CCc2c(sc(NCc3sccc3C)c2C(=O)Nc2cc(OC)ccc2OC)C1	65% (inactive)
Cc1c(-c2nsc(NC(=O)c3cccc(Cl)c3)n2)nnn1-c1ccccc1C(F)(F)F	-6% (active)
O=C(NCCc1ccccc1)c1ccc2nc(CCc3ccccc3)oc2c1	0% (active)
CCCCCc1ccc(-c2ccc(C(=O)Oc3ccc(C(=O)OC)cc3)cc2)nc1	74% (inactive)
O=C(CC1(O)C(=O)N(Cc2ccccc2)c2ccc(Br)cc21)c1ccccc1 (stereo not drawn)	30% (inactive)
Cc1c(Cl)cccc1-n1nnc(-c2nc(-c3ccc4c(c3)OCO4)no2)c1C	73% (inactive)
COc1ccccc1N1CCN(C(=O)Cc2c(C(=O)O)c(C)cn2C)CC1	-6% (active)
CC1=C(c2ccc(Cl)cc2)S(=O)(=O)N=C1N1CCC(C(=O)NCCc2ccco2)CC1	55% (inactive)
CCCCC(=O)OC1=C(C(=O)c2ccccc2)N(CC)S(=O)(=O)c2ccccc21	71% (inactive)
O=C(CCC1CCCC1)N1CCN(C(=O)Cc2ccccc2)CC1	94% (inactive)
Cc1ccc(CN2c3ccccc3-c3nc(SCC(=O)NCc4ccccc4)ncc3S2(=O)=O)cc1	-1% (active)
CC(C)Cn1c(-c2cccc(Br)c2)nc2ccccc21	27% (active)
Cc1ccc2[nH]cc(C(c3ccccc3)c3ccc(Cl)s3)c2c1 (stereo not drawn)	18% (inactive)
O=C(CSc1ncc(CO)n1Cc1ccc(F)cc1)NCc1ccco1	134% (inactive)
O=C(CSc1ncc(S(=O)(=O)c2ccc(Cl)cc2)c(=O)[nH]1)Nc1cccc(C(F)(F)F)c1	78% (inactive)
CCC1CN(C(=O)C2CCN(S(=O)(=O)c3c(C)noc3/C=C/c3ccccc3F)CC2)c2cc(Cl)ccc2O1 (stereo not drawn)	71% (inactive)
COC(=O)c1ccccc1NC(=O)c1c(C)oc2ncn(C)c(=O)c12	95% (inactive)
Cc1ccc(NC(=O)NCC2CCN(Cc3cccc(Cl)c3)CC2)cc1Cl	-6% (active)

Structure (SMILES)	survival
CCCCC1CCC(CCCC(C)CCC(=O)O)CC1 (stereo not drawn)	-5% (active)
O=C(Nc1c(Cl)cccc1Cl)c1cc(-c2ccc3c(c2)OCO3)on1	82% (inactive)
O=c1c2ccccc2n(Cc2ccccc2F)c(=O)n1-c1cccc(F)c1	75% (inactive)
CCOC(=O)c1c(Nc2ccccc2)nnc(-c2ccccc2)c1-c1ccccc1	5% (active)
O=c1cc(O)n(-c2ccccc2)c(=S)[nH]1	99% (inactive)
Cn1c(-c2ccc3c(c2)OCO3)cnc1NCc1cc(Cl)ccc1O	112% (inactive)
Cc1ccc2nc(Cl)c3cc(C(=O)N4CCCCC4)sc3c2c1	-2% (active)
COc1cccc(NC(=O)C2CCN(S(=O)(=O)c3ccc4[nH]c5c(c4c3)CCCCC5)CC2)c1	84% (inactive)
CC(C)(C)OC(=O)N1CCC(c2c(C(=O)NCCN3CCOCC3)cnn2-c2ccccc2)CC1	64% (inactive)
COc1ccc(NC(=O)c2oc3ccccc3c2NC(=O)Cc2cccs2)cc1	90% (inactive)
c1ccc2c(c1)ncn2CCn1cnc2ccccc21	104% (inactive)
Cc1cn(C)c(CC(=O)N2CCN(c3cccc(Cl)c3)CC2)c1C(=O)O	78% (inactive)
Cc1nc2ccccn2c(=O)c1NC(=O)c1ccc(C(F)(F)F)cc1	-2% (active)
CCc1ccc(NC(=O)c2ccc(CN3CC(=O)N4CCCCC4C3=O)cc2)cc1 (stereo not drawn)	87% (inactive)
COc1ccc(N2CCN(C(=O)c3ccc(CS(=O)(=O)c4ccc(Br)cc4)o3)CC2)cc1	132% (inactive)
COc1ccccc1CNC(=O)Cn1ncc2c3ccccc3n(Cc3ccccc3C)c2c1=O	85% (inactive)
CN(c1ncnc2c1c(-c1ccccc1)cn2-c1cccc(Cl)c1)C1CCCCC1	89% (inactive)
COc1ccc(C2=NS(=O)(=O)N(C)C(C(=O)Nc3ccc(OC(F)(F)F)cc3)=C2)cc1	55% (inactive)
CNC(=O)c1c(NC(=O)c2ccc(S(=O)(=O)N3CCC(C)CC3)cc2)sc2c1CCC2	129% (inactive)
CCOc1ccccc1NS(=O)(=O)c1cnc(N)nc1	-3% (active)
C=Cc1ccc(Cn2c(C(=O)O)c(CNCc3cc(Br)ccc3OC)c3ccc(C)cc32)cc1	99% (inactive)
Cc1ccc(NC(=O)CCNS(=O)(=O)c2ccc3c(c2)CCCC(=O)N3)cc1	73% (inactive)
Nc1nc2cc3c(cc2s1)OCCO3	113% (inactive)
Cc1cn2c(=O)cc(COc3ccccc3NC(=O)c3ccco3)nc2s1	83% (inactive)
COc1nc(-c2ccccc2)ccc1-c1noc(-c2ccccc2Br)n1	-2% (active)

Structure (SMILES)	survival
Cc1cccc(OC(C)C(=O)Nc2nonc2-c2ccc(Br)cc2)c1C (stereo not drawn)	94% (inactive)
Cc1ccc(C(=O)NCCSc2c(C)[nH]c3ccccc23)cc1C	19% (active)
N#Cc1cc2cc3c(cc2nc1N1CCCN(C(=O)c2ccccc2)CC1)OCO3	103% (inactive)
CCOC(=O)c1cnc2cc(C(F)(F)F)ccc2c1Nc1ccc(F)cc1F	-12% (active)
CCc1ccc(C(=O)c2cn(CC(=O)Nc3ccc(OC)c(Cl)c3)c3nc(C)ccc3c2=O)cc1	119% (inactive)
Cc1ccc2nc(NCc3ccccc3Cl)c3nnnn3c2c1	94% (inactive)
Cc1cccc(C)c1Nc1c(-c2ccccc2Cl)nc2cnccn12	123% (inactive)
CCOc1cc(C2NC(=O)c3c(sc4c3CCN(C)C4)N2)ccc1OC(=O)c1ccc(Br)cc1 (stereo not drawn)	71% (inactive)
COC(=O)c1ccc(Cn2c(SCc3ccccc3F)nc3ccncc32)cc1	74% (inactive)
O=C(Cn1ccc2cc(S(=O)(=O)N3CCCCC3)ccc21)NCc1cccc(Cl)c1	128% (inactive)
CCC(=O)Nc1sc2c(c1C(=O)Nc1ccc(OC)cc1)CCC(C(C)(C)C)C2 (stereo not drawn)	2% (active)
CCOc1ccc(-n2c(SCC(=O)NCc3ccco3)nc3c([nH]c4ccccc43)c2=O)cc1	10% (active)
Cc1ccc(CNc2cc(C)nc3nc(-c4ccc(C)cc4)nn23)cc1	66% (inactive)
CCn1c(CN2CCCCC2)nc2cc(NC(=O)COc3ccc([N+](=O)[O-])cc3)ccc21	79% (inactive)
O=C(Nc1nc2ccc(F)cc2s1)c1nc(S(=O)(=O)Cc2ccccc2)ncc1Cl	27% (inactive)
COc1ccc(CNC(=O)c2nc(S(=O)(=O)Cc3ccccc3)ncc2Cl)cc1	34% (inactive)
COc1cccc(N2CCN(S(=O)(=O)c3ccc(-c4ccno4)cc3OC)CC2)c1	57% (inactive)
O=C(CSc1nc2nccnc2c(=O)n1CCc1c[nH]c2ccccc12)Nc1ccc(F)cc1	42% (inactive)
CCS(=O)(=O)NCCc1csc2nc(-c3ccc(C)cc3)nn12	59% (inactive)
Cc1ccc(Cl)cc1N1CCN(CCCNC(=O)c2ccc3nc(N4CCCCC4)sc3c2)CC1	45% (inactive)
CCOC(=O)c1ccc(CN(Cc2ccc(Br)cc2)S(=O)(=O)c2cccc(C(F)(F)F)c2)cc1	72% (inactive)
CCOC(=O)c1ccccc1NC(=O)c1ccncc1	94% (inactive)
COC(=O)c1c(NC(=O)COc2ccc(Cl)cc2)sc(C)c1C	73% (inactive)
